Compound activity: PubChem, National Center for Advancing Translational Sciences (NCATS)
HP1b binding inh = blocks HP1-beta chromodomain binding to methylated histone tails; AlphaScreen HP1-beta / biotin-H3K9me3 peptide binding; actives 0.56% (n = 390,000); AID 540317; Potency, µM (doses to about 114 µM), most hits filed as inhibitors; further: nearly all actives have a fitted effect of over 70% in size
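AlphaScreen: HP1-beta (50 nM) preformed 30 min with biotin-H3(1-18)K9me3 peptide (50 nM) in PBS pH 7.4, 0.01% Tween-20. Compound added for 30 min at RT, then streptavidin donor/nickel chelate acceptor beads (10 ug/mL) for 30 min.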
BAZ2B block = blocks human BAZ2B; Potency, µM (doses to about 114 µM), most hits filed as inhibitors; AID 504333; AlphaScreen BAZ2B-H3K14Ac peptide displacement; actives 4.4% (n = 360,000); further: nearly all actives have a fitted effect of over 60% in size
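AlphaScreen displacement of biotin-H3(5-23)K14Ac peptide (50 nM final) from BAZ2B (50 nM final) in PBS pH 7.4, 0.01% Tween-20; complex preformed 30 min RT, then compounds (top 110 uM) 30 min RT, beads 20 min dark.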
JMJD2A Tudor = JMJD2A Tudor domain (human) inhibition. O75164. AlphaScreen JMJD2A-Tudor / H3K4me3 peptide binding. Potency, µM (top dose mostly 114 µM), usual class: inhibitors. actives 4.4% (n = 390,000). AID 504339; further: nearly all actives have a fitted effect of over 50% in size
PLK1 PBD inh = blocks phosphopeptide binding to human PLK1 polo-box domain. Plk1 PBD binding of FITC phosphopeptide, fluorescence polarization. AID 720504. actives 2.8% (n = 360,000). Potency, µM, actives largely listed as inhibitors. P53350; further: series mostly up to about 57 µM; nearly all actives have a fitted effect of over 65% in size
G9a block = inhibitors of human histone lysine methyltransferase G9a. Q96KQ7. G9a H3K9 monomethylation, AlphaScreen, 2 h. Potency, µM (top dose mostly 102 µM), usual class: inhibitors. actives 8.8% (n = 350,000); further: nearly all actives have a fitted effect of over 75% in size
Target sequence (Q96KQ7 913-1193 limits assumed): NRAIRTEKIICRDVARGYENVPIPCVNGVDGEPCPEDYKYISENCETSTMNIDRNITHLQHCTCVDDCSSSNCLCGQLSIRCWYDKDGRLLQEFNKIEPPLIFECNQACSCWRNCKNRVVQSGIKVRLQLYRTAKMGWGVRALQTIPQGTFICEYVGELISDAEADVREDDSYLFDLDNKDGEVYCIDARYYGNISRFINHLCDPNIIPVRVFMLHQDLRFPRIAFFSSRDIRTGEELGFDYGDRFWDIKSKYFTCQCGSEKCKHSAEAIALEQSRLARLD
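Compounds were preincubated with 20 nM G9a for 15 min, after which biotinylated H3K9 peptide (500 nM) and SAM (20 uM) started a 2 h room-temperature reaction. Monomethylated product was quantified by antibody-based AlphaScreen chemiluminescence.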
VDR inhibitor = inhibitors of human vitamin D receptor | VDR-SRC2-3 peptide fluorescence polarization, 2 h | Potency, µM, hits mostly inhibitors | AID 504847 | actives 0.93% (n = 400,000) | P11473
Target sequence (P11473 whole entry, looked up): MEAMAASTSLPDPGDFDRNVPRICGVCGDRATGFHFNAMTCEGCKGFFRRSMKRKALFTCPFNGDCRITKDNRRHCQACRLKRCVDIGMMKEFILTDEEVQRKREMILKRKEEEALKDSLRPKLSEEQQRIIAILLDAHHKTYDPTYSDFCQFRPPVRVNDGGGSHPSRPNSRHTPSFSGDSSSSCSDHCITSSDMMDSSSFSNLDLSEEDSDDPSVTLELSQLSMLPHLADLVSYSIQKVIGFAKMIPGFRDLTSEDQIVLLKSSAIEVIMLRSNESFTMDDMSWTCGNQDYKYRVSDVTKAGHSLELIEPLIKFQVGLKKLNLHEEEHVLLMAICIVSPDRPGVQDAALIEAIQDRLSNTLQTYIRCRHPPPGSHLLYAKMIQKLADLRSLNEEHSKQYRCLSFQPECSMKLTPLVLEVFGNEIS
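The screen uses fluorescence polarization to detect compounds that interfere with recruitment of the SRC2-3 coactivator peptide to VDR; plates are read after 2 h at room temperature.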
Large screens that a line does not name were inactive. This is a sample that favours compounds with a hit; in the whole collection about 11% have one here. The call rests on the fitted dose curve; in most records, active means well fitted curve in the direction sought with a large enough effect; inconclusive means small, poorly fitted or top-dose-only effect, or another doubt; inactive means no such curve, though single readings can be large; an effect the other way counts as inactive or inconclusive.

O=C1CCCc2c1cc(C(=O)Nc1ccc(Br)cn1)c(=O)n2-c1ccccc1	JMJD2A Tudor 79µM, VDR inhibitor inconclusive
CN1CCN(CCCOc2ccc(-c3ccccc3)cc2)CC1	JMJD2A Tudor inconclusive, PLK1 PBD inh 21µM (no result: G9a block)
COc1c(F)c(F)cc2c(=O)c(C(=O)O)cn(C3CC3)c12	BAZ2B block inconclusive, JMJD2A Tudor 28µM
COc1ccc(C(=O)Nc2ccccc2C(=O)N2CCOCC2)cc1Br	PLK1 PBD inh 27µM (no result: G9a block)
CCC(C)Nc1nc(-c2cccc(OC)c2O)nc2ccccc12 (stereo not given)	BAZ2B block inconclusive, JMJD2A Tudor inconclusive
CC1=NN(C(C#N)c2ccccc2C)C(C)(C)C1 (stereo not given)	none
Cc1nnc(-c2cnn(-c3ccccc3)c2N)n1Cc1ccccc1	JMJD2A Tudor inconclusive
COc1cc(Cl)c(CNC[C@H]2O[C@@H](n3cnc4c(=O)[nH]c(N)nc43)[C@H](O)[C@@H]2O)c(Cl)c1O	none (no result: HP1b binding inh, BAZ2B block, JMJD2A Tudor, G9a block, VDR inhibitor)
S=c1[nH]nc(-c2cc(-c3ccccc3)n[nH]2)n1/N=C/C=C/c1ccco1	HP1b binding inh inconclusive, BAZ2B block inconclusive, JMJD2A Tudor inconclusive, PLK1 PBD inh inconclusive, G9a block 1.8µM
COc1ccc(C(=O)CNC2=NCCC2)cc1	none (no result: BAZ2B block)
Oc1ccc(-c2sc(Nc3ccccc3)n[n+]2-c2ccc(F)cc2)cc1	BAZ2B block inconclusive, G9a block 35µM
CCCOc1ccc(N2C(=O)CC(N3CCN(c4ccc([N+](=O)[O-])cc4)CC3)C2=O)cc1 (stereo not given)	none (no result: G9a block)
O=C(Nc1ccc(-c2csc(Nc3cccc(C(F)(F)F)c3)n2)cc1)c1cc([N+](=O)[O-])cc(C(F)(F)F)c1	none
Cc1ccc(C(=O)c2sc(Nc3ccc(F)cc3)nc2N)c(C)c1	HP1b binding inh inconclusive, BAZ2B block 40µM, JMJD2A Tudor 79µM, G9a block inconclusive (no result: PLK1 PBD inh)
CCc1ccc(N2CC(C(=O)OCC(=O)N(CC)c3c(N)n(Cc4ccccc4)c(=O)[nH]c3=O)CC2=O)cc1 (stereo not given)	none (no result: BAZ2B block, G9a block)
Cc1ccc(S(=O)(=O)N2CC=C(C(=O)NCc3ccc(F)cc3)CC2)cc1	G9a block 22µM (no result: HP1b binding inh, JMJD2A Tudor, PLK1 PBD inh, VDR inhibitor)
Cc1ccc(OCCCCCN2CCOCC2)c(Cl)c1	HP1b binding inh 50.1µM, JMJD2A Tudor 22.4µM (no result: BAZ2B block, G9a block)
COCCN(C(=O)c1ccc(N2CCCC2=O)cc1)c1c(N)n(Cc2ccccc2)c(=O)[nH]c1=O	G9a block 7.9µM
Cc1ccc(NC(=O)CSc2cn(CC(=O)N3CCCC3)c3ccccc23)cc1Cl	none (no result: PLK1 PBD inh)
COCc1c(Br)c(C)nc2sc3c(=O)n(-c4cccc(Br)c4)nnc3c12	none (no result: PLK1 PBD inh)
COc1cc(CN2CCN(C(=O)CC(C)C)CC2)c([N+](=O)[O-])cc1OC	HP1b binding inh inconclusive, BAZ2B block 45µM, JMJD2A Tudor 22µM, G9a block 18µM
COc1ccc(N2CCN(C(=O)c3ccccc3NC(=O)c3ccccc3)CC2)cc1	G9a block 45µM
Cc1ccc(CNC(=O)CCCn2c(=O)c3ccccc3n(Cc3ccccc3C)c2=O)cc1	none (no result: PLK1 PBD inh)
O=C1/C(=C/c2cccs2)CCC/C1=C\c1cccs1	HP1b binding inh inconclusive, BAZ2B block 5.6µM, JMJD2A Tudor inconclusive
COc1cccc(C2NC(=S)NC(C)=C2C(=O)c2ccccc2)c1OC (stereo not given)	BAZ2B block inconclusive, G9a block 22µM
COc1ccc(OC)c(Nc2nc(-c3sc(NC(=O)CC(C)C)nc3C)cs2)c1	HP1b binding inh inconclusive, BAZ2B block inconclusive, JMJD2A Tudor 45µM, G9a block 8.9µM
CN(C(=O)c1ccncc1)c1nnc(-c2ccccn2)s1	BAZ2B block 56µM
COc1ccc(CCNC(=O)c2ccc3c(c2)NC(=O)C(C(C)C)N3)cc1OC (stereo not given)	none
CC(C)=CCC/C(C)=C/C(N)=O	none
COc1ccc(CN2CCN(C(=O)CC(C)C)CC2)cc1	HP1b binding inh inconclusive, BAZ2B block inconclusive, JMJD2A Tudor 7.9µM (no result: G9a block)
Cc1ccc(CN=c2c([N+](=O)[O-])nn(-c3cccc(C)c3)n2O)cc1	HP1b binding inh inconclusive, BAZ2B block inconclusive, JMJD2A Tudor 35µM
CN(Cc1ccc(OC(F)F)cc1)C(=O)c1ccc2c(=O)n3c(nc2c1)CCC3	none
COc1ccccc1N1CCN(C(=O)CSc2nc3ccccc3nc2Cc2ccc(F)cc2)CC1	none (no result: PLK1 PBD inh)
COC(=O)[C@@]1(Cc2ccc(F)cc2)[C@H]2c3cc(C(=O)N4CCCC4)n(CCF)c3C[C@H]2CN1C(=O)c1ccccc1	none (no result: HP1b binding inh, BAZ2B block, JMJD2A Tudor, G9a block, VDR inhibitor)
Cc1cc(N2C(=O)C(O)=C(C(=O)c3ccc(C)o3)C2c2cccc(Cl)c2)no1 (stereo not given)	none (no result: HP1b binding inh, BAZ2B block, JMJD2A Tudor, G9a block, VDR inhibitor)
O=C(C1CCN(Cc2ccc(F)cc2)CC1)N(CCc1ccccc1)Cc1ccccc1	HP1b binding inh inconclusive, BAZ2B block inconclusive, JMJD2A Tudor 6.3µM, G9a block 13µM
CCOC(=O)C1CCN(C(=O)c2n[nH]c(=O)c3ccccc23)CC1	none
O=C(N/N=C/c1cc(Br)c(O)c(Br)c1O)c1ccc2c(c1)OCCO2	BAZ2B block 44.7µM, JMJD2A Tudor 39.8µM, G9a block inconclusive
CC(C)(C)c1ccc(S(=O)(=O)/C=C/C#N)cc1	G9a block 0.95µM, VDR inhibitor 6.3µM (no result: HP1b binding inh, BAZ2B block, JMJD2A Tudor, PLK1 PBD inh)
CC(C)CC1NC(=O)N(CC(=O)Nc2ccc3c(c2)OCCO3)C1=O (stereo not given)	none
COc1ccc(S(=O)(=O)NC(C)C(=O)Nc2ccc3c(c2)OCO3)cc1OC (stereo not given)	none
O=S(=O)(c1ccccc1)N1CCC2(CCCN(Cc3cc(C(F)(F)F)cc(C(F)(F)F)c3)C2)CC1	none (no result: HP1b binding inh, BAZ2B block, JMJD2A Tudor, PLK1 PBD inh)
CCC1CCCCN1S(=O)(=O)c1ccc(C(=O)Nc2nnc(C3CC3)o2)cc1 (stereo not given)	BAZ2B block 50µM (no result: G9a block)
